Results from PubChem BioAssay AID411 (National Center for Advancing Translational Sciences (NCATS), 2006).
Screen size: about 72,000 compounds; about 1,600 (2.2%) were called active. Calls come from the whole dose curve; as a rule, active = well fitted inhibition curve with a large enough effect; inconclusive = small, poorly fitted or top-dose-only effect; inactive = flat fitted curve, though single readings scatter. The sample as a whole holds a higher share of actives than the screen did.

Target: Luciferin 4-monooxygenase (Photinus pyralis) (UniProt P08659)
Assay: qHTS Assay for Inhibitors of Firefly Luciferase; note: nearly all actives have a fitted effect of over 40% in size
Conditions: purified firefly luciferase, luminescence, 8 min; series mostly up to 57.1 µM; activity change, negative = inhibition: at the top concentration
Experimental: To aid in the interpretation of high-throughput screening (HTS) results derived from luciferase-based assays, we used quantitative HTS, an approach that defines the concentration-response behavior of each library sample, to profile the ATP-dependent luciferase from Photinus pyralis against more than 72 000 samples. Luciferase (PKLight, Cambrex Corporation) was assayed for its ability to generate light using ATP and luciferin as substrates. The ATP concentration in the assay (10 uM) was within the linear range of enzyme activity for the assay conditions used. See following reference for further details: [1] Auld DS, Southall NT, Jadhav A, Johnson RL, Diller DJ, Simeonov A, Austin CP, Inglese J. Characterization of chemical libraries for luciferase inhibitory activity. J Med Chem. 2008 Apr 24;51(8):2372-86. Auld DS, Zhang YQ, Southall NT, Rai G, Landsman M, Maclure J, Langevin D, Thomas CJ, Austin CP, Inglese J. A Basis for Reduced Chemical Library Inhibition of Firefly Luciferase Obtained from Directed Evolution. J. Med. Chem., 2009, 52 (5), pp 1450#1458 [3] Auld DS, Thorne N, Nguyen DT, Inglese J. A specific mechanism for nonspecific activation in reporter-gene assays. ACS Chem Biol. 2008 Aug 15;3(8):463-70. Auld DS, Thorne N, Maguire WF, Inglese J. Mechanism of PTC124 activity in cell-based luciferase assays of nonsense codon suppression. Proc Natl Acad Sci U S A. 2009 Mar 3;106(9):3585-90. Inglese J, Auld DS, Jadhav A, Johnson RL, Simeonov A, Yasgar A, Zheng W, Austin CP. Quantitative high-throughput screening: a titration-based approach that efficiently identifies biological activities in large chemical libraries. Proc Natl Acad Sci U S A. 2006 Aug 1;103(31):11473-8.
Four uL of substrate mix (final concentration, 50 mM imidazole pH 7.2, 50 mM KCl, 7 mM MgCl2, 10 uM ATP, 0.01% Tween 20, 0.05% BSA) was dispensed into white 1536 well plates. Twenty-three nL of compound was delivered by a pin tool and 2 uL of luciferase detector mix (PKLight, Cambrex) was added. Following 8-minute incubation at ambient temperature, luminescence was measured by a ViewLux (Perkin Elmer) at 5 seconds exposure/plate.
% is set by controls: 0 for no effect and ±100 for the full control effect; potency is the fitted concentration of half-maximal effect.

Sequence of Luciferin 4-monooxygenase (Photinus pyralis) (P08659 whole entry, looked up): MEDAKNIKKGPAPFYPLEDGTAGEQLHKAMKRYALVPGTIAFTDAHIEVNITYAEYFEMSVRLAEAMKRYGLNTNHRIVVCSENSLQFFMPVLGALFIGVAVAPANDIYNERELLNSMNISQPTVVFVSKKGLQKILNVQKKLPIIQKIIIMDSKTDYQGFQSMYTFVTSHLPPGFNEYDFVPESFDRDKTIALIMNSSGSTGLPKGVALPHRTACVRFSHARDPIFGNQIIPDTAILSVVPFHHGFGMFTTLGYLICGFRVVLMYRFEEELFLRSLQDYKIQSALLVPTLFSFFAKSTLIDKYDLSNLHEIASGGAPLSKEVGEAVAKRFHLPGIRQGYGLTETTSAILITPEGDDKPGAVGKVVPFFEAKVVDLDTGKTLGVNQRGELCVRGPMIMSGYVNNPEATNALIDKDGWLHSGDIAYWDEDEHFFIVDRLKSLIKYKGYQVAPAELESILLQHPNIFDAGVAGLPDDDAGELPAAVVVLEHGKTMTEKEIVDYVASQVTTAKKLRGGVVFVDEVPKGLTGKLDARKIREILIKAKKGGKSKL

**Q.** How did the Potency turn out when `COc1ccc(NC(=O)Nc2cccc3cccnc23)cc1` was run?
**A.** 5.01 µM (active)

**Q.** With `CC[C@]1(O)C(=O)OCc2c1cc1n(c2=O)Cc2cc3ccccc3nc2-1` as the compound, how does the activity change, negative = inhibition read?
**A.** 1.26% [at 11.4 µM] (inactive)

**Q.** `CC(C)(c1ccc(OC[C@@H]2CO2)cc1)c1ccc(OC[C@H]2CO2)cc1` was tested. Which “activity change, negative = inhibition” value did it give?
**A.** 2.01% (inactive)

**Q.** With `c1ccc(CN2CC[C@@]3(CCCNC3)C2)cc1` as the compound, how does the activity change, negative = inhibition read?
**A.** 0.194% [at 11.4 µM] (inactive)

**Q.** Which “activity change, negative = inhibition” value does the source give for `Cc1cccc([C@H](C)c2cnc[nH]2)c1C` here?
**A.** -0.831% (inactive)
